Avidin fluor – green autofluorescence of compounds with avidin beads – biophysical, 488/530 nm, flow cytometry, artefact control, profiling panel. compound fluorescence 488/530 nm; active compounds read high. AID 1775, 2009. 220,000 tested, 0.38% active. fluorescence (KMESF) at 10 µM; in the data active = fluorescence above about 47
RGS8-Gao reg – RGS8-Galphao binding modulators, primary screen, biochemical, multiplexed bead flow cytometry; Guanine nucleotide-binding protein G(o) subunit alpha (Homo sapiens), P09471; actives lie on both sides; response (percent of control binding), % at 10 µM; 220,000 tested, 0.34% active; AID 1423, 2008; in the data active = response below about 60% or above about 140%; inactive = in between;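 also: Galphao activated as the GDP aluminium fluoride complex binding bead-coupled RGS8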
Target sequence (P09471 whole entry, looked up): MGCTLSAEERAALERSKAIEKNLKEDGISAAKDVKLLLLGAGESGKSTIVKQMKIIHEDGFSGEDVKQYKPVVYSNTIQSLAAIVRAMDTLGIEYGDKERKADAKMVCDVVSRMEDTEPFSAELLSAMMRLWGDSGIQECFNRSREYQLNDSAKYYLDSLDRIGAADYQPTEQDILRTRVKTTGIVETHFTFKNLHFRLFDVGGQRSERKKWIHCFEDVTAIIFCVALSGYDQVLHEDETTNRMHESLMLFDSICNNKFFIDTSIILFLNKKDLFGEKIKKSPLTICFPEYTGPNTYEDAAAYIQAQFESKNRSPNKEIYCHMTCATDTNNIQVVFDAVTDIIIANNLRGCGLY
RGS7-Gao reg – RGS7-Galphao binding modulators, primary screen, biochemical, multiplexed bead flow cytometry | Guanine nucleotide-binding protein G(o) subunit alpha (Homo sapiens), P09471 | actives lie on both sides | binding response (% of control), % at 10 µM | 220,000 tested, 0.35% active; in the data active = binding response below about 49% or above about 150%; inconclusive = no clear call, values can overlap the other calls; inactive = in between;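 also: fluorescent Galphao held in activated GDP-AlF4 state binding bead-coupled RGS7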
GSH bead fluor – compound fluorescence on glutathione beads, profiling panel, artefact control, biophysical, 488/530 nm, flow cytometry; GSH beads flow cytometry, compound fluorescence 488/530 nm; active compounds read high; fluorescence (KMESF) at 10 µM; 190,000 tested, 0.25% active; AID 1776, 2009; in the data active = fluorescence above about 89;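 also: glutathione beads carrying GST-tagged Bcl family fusion proteins plus one bare bead set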
RGS4-Gao reg – modulators of RGS4 binding to Galphao, primary screen, biochemical, multiplexed bead flow cytometry; Guanine nucleotide-binding protein G(o) subunit alpha (Homo sapiens), P09471; binding response (% of control), % at 10 µM; AID 1415, 2008; 220,000 tested, 0.33% active; actives lie on both sides; in the data active = binding response below about 49% or above about 150%; inactive = in between;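 also: fluorescent Galphao activated with aluminum fluoride binding bead-coupled RGS4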
RGS16-Gao HTS – modulators of RGS16 binding to Galphao, primary screen, biochemical, human proteins, multiplexed bead flow cytometry; bead-based flow cytometry RGS16-Galphao binding, fluorescence; actives lie on both sides; binding response (% of control), % at 10 µM; 220,000 tested, 0.38% active; AID 1441, 2008;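 also: Galphao activated by GDP with aluminum fluoride before binding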
Target sequence (O15492 whole entry, looked up): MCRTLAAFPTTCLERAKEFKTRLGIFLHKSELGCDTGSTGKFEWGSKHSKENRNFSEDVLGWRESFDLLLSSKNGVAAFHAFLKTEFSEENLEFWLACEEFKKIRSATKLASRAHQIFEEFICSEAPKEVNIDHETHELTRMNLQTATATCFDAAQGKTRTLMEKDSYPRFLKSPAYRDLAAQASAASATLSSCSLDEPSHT
Target sequence (P09471 whole entry, looked up): as the sequence (P09471 whole entry, looked up) above
RGS4-Gao HTS – modulators of RGS–Galpha-o binding, primary screen, biochemical, multiplexed beads, flow cytometry, RGS4/7/8/16/19; shares compounds with RGS16-Gao HTS; multiplexed bead flow cytometry; RGS4–Galpha-o binding response, % at 10 µM; 1,600 tested, 99% active;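 also: fluorescently labeled Galpha-o bound to GDP with aluminium fluoride binding biotinylated RGS beads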
Biotin-avidin – disruption of biotin probe capture by avidin, counter-screen for RGS protein interaction modulators, biochemical, flow cytometry, bead-based; AID 1783, 2009; inhibition, % at 10 µM; 1,700 tested, under 10 active; streptavidin beads, fluorescein-biotin binding; shares compounds with RGS16-Gao HTS;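 active = inhibition above 50%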;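 also: median green fluorescence of gated singlet beads compared with DMSO control wells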
RGS8-Gao confirm – RGS8-Galphao binding modulators, confirmation, biochemical, multiplexed bead flow cytometry, single concentration; bead-based flow cytometry RGS8-Galphao binding, fluorescence; actives lie on both sides; binding response (% of control), % at 10 µM; 1,700 tested, 3% active; shares compounds with RGS16-Gao HTS; AID 1836, 2009; in the data active = binding response below about 72% or above about 130%; inactive = in between;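 also: Galphao activated as GDP AlF4 complex before binding bead RGS8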
RGS7-Gao confirm – RGS7-Galphao binding modulators, confirmation, biochemical, multiplexed bead flow cytometry, single concentration. shares compounds with RGS16-Gao HTS. bead-based flow cytometry RGS7-Galphao binding; actives lie on both sides. response (percent of control binding), % at 10 µM. 1,700 tested, 7.8% active. AID 1837, 2009; in the data active = response below about 75% or above about 130%; inactive = in between;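 also: fluorescent Galphao activated with GDP and aluminum fluoride binding bead-coupled RGS7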
RGS16-Gao single – modulators of RGS16-Galphao protein binding, confirmation, biochemical, single concentration, multiplexed bead flow cytometry. shares compounds with RGS16-Gao HTS. bead-based flow cytometry; actives lie on both sides. response (% of control binding), % at 10 µM. 1,700 tested, 4% active. AID 1838, 2009; in the data active = response below about 74% or above about 130%; inactive = in between;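 also: Galphao activated as the GDP aluminium fluoride complex binding bead-coupled RGS16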
RGS4-Gao single – modulators of RGS4-Galphao protein binding, confirmation, biochemical, single concentration, multiplexed bead flow cytometry | binding response (% of control), % at 10 µM | 1,700 tested, 4% active | shares compounds with RGS16-Gao HTS | actives lie on both sides; in the data active = binding response below about 74% or above about 130%; inactive = in between
RGS19-Gao conf – regulators of RGS19-Galphao binding, confirmation, biochemical, single point, multiplexed bead flow cytometry; shares compounds with RGS16-Gao HTS; bead-based flow cytometry RGS19-Galphao binding; actives lie on both sides; response (percent of control binding), % at 10 µM; 1,700 tested, 5% active; AID 1841, 2009; in the data active = response below about 50% or above about 160%; inactive = in between
Each line names hits and unclear results; the compound was inactive in the other large screens (follow-up assays come after a bar, where shown); [ ] = another dose, or the depositor's remark. Compounds with a hit are over-represented: about 1.2% of the library has one in this group of screens. Unless noted, no rule for the calls is given here.

Cc1nc(N2CCCCC2)c(C#N)c(C)c1[N+](=O)[O-]	RGS4-Gao reg 156.2[activator] | Biotin-avidin inactive | RGS8-Gao confirm inactive | RGS7-Gao confirm inactive | RGS16-Gao single inactive | RGS4-Gao single inactive | RGS19-Gao conf inactive
Cc1cc(C)c2c(c1)/C(=N\N=c1\sc3ccccc3n1C)C(=O)N2	RGS7-Gao reg inconclusive (no result: GSH bead fluor)
CCCn1nnc(NC(=O)c2cccc(OCC)c2)n1	none
O=C(Cc1n[nH]c(=O)[nH]c1=O)N/N=C/c1ccccc1	none
CC1CCCC(C)N1CC(O)COc1c(F)cc(Br)cc1F (centres undefined)	RGS7-Gao reg inconclusive
CCO[C@H]1OC(C(N)=O)=C[C@@H](C2CCCCC2)[C@@H]1CCCO	none
CC(C)N1CCC(N2CCN(Cc3ccc(C#CC(C)(C)O)s3)CC2CCO)CC1 (centres undefined)	Avidin fluor 134, RGS7-Gao reg 274.6[activator] | RGS4-Gao HTS 141.8 | Biotin-avidin inactive | RGS8-Gao confirm inactive | RGS7-Gao confirm inactive | RGS16-Gao single inactive | RGS4-Gao single inactive | RGS19-Gao conf inactive
COc1ccc2[nH]c(=O)c(CN(C(=O)c3cccnc3)c3ccc(C)cc3C)cc2c1	RGS7-Gao reg inconclusive (no result: GSH bead fluor)
Cc1ccc(-c2cc(C(=O)N3CCCc4ccccc43)c3ccccc3n2)cc1	none
O=C(NCc1cccnc1)C(=O)NCC1OCCN1S(=O)(=O)c1cc(F)ccc1F (centres undefined)	Avidin fluor 75, RGS7-Gao reg inconclusive, RGS4-Gao reg 206[activator], RGS16-Gao HTS 200[activator] (no result: GSH bead fluor) | Biotin-avidin inactive | RGS8-Gao confirm inactive | RGS7-Gao confirm inactive | RGS16-Gao single inactive | RGS4-Gao single inactive | RGS19-Gao conf inactive
O=C1c2ccccc2NC(c2cccc(F)c2)N1Cc1ccco1 (centres undefined)	RGS8-Gao reg 51, RGS7-Gao reg 31, RGS4-Gao reg 43 | Biotin-avidin inactive | RGS8-Gao confirm inactive | RGS7-Gao confirm inactive | RGS16-Gao single inactive | RGS4-Gao single inactive | RGS19-Gao conf inactive
COc1ccc(C(=O)CCC(=O)Nc2cccnc2)cc1	RGS8-Gao reg 6.2, RGS7-Gao reg 2.6, RGS4-Gao reg 0.8, RGS16-Gao HTS -5.4 | Biotin-avidin inactive | RGS8-Gao confirm inactive | RGS7-Gao confirm inactive | RGS16-Gao single inactive | RGS4-Gao single inactive | RGS19-Gao conf inactive
CC(C)Cn1c(-c2nn(C)cc2Cl)n[nH]c1=S	RGS8-Gao reg 58.6, RGS7-Gao reg 45.2, RGS4-Gao reg 49.3 | Biotin-avidin inactive | RGS8-Gao confirm inactive | RGS7-Gao confirm inactive | RGS16-Gao single inactive | RGS4-Gao single inactive | RGS19-Gao conf inactive
COC(=O)c1cc(NC(=O)CN2C(=O)CSC2=O)ccc1Cl	none
COc1ccc(N2CCN(C(=O)c3cccc4nc(C)oc34)CC2)cc1	RGS8-Gao reg 15.1, RGS7-Gao reg 18.5, RGS4-Gao reg 22.2, RGS16-Gao HTS 12.7 | Biotin-avidin inactive | RGS8-Gao confirm inactive | RGS7-Gao confirm inactive | RGS16-Gao single inactive | RGS4-Gao single inactive | RGS19-Gao conf inactive
COc1ccc(CNC(=O)c2c(F)c(F)c(F)c(F)c2F)cc1	RGS8-Gao reg 58 | RGS4-Gao HTS 93 | Biotin-avidin inactive | RGS8-Gao confirm inactive | RGS7-Gao confirm inactive | RGS16-Gao single inactive | RGS4-Gao single inactive | RGS19-Gao conf inactive
CC1(C)CC(=O)C(Br)=C(O)C1	RGS7-Gao reg inconclusive
Cn1c(=O)n(C)c2cc(/C=C3/SC(=O)N(CC(=O)N4CCOCC4)C3=O)ccc21	none
O=C1CSC(=Nc2ccc(Cl)cc2)N1Cc1cccnc1	RGS8-Gao reg 55, RGS7-Gao reg inconclusive, RGS4-Gao reg 5.3, RGS16-Gao HTS 19 (no result: GSH bead fluor) | Biotin-avidin inactive | RGS8-Gao confirm inactive | RGS7-Gao confirm inactive | RGS16-Gao single inactive | RGS4-Gao single inactive | RGS19-Gao conf inactive
CC(C)c1ccccc1NC(=S)N(C)C	RGS8-Gao reg 10, RGS7-Gao reg inconclusive, RGS4-Gao reg -47, RGS16-Gao HTS -25 (no result: GSH bead fluor) | Biotin-avidin inactive | RGS8-Gao confirm inactive | RGS7-Gao confirm inactive | RGS16-Gao single inactive | RGS4-Gao single inactive | RGS19-Gao conf inactive
Cc1ccc(C(c2sc3nc(C)nn3c2O)N2CCN(C(=O)c3ccco3)CC2)cc1 (centres undefined)	RGS16-Gao HTS 23.4 | RGS4-Gao HTS 96.9 | Biotin-avidin inactive | RGS8-Gao confirm inactive | RGS7-Gao confirm inactive | RGS16-Gao single inactive | RGS4-Gao single inactive | RGS19-Gao conf inactive
